SMN2 splice enh = SMN2 splice variant enhancement. 210,000 compounds, 2.8% hits. Potency, µM (highest dose often 46.1 µM), usual class: activators. HEK293 SMN2-luciferase splicing reporter, luminescence, 30-36 h; further: nearly all actives have a fitted effect of over 55% in size
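HEK293 cells carry an SMN2 […]–luciferase reporter in which exon 7 inclusion puts luciferase in frame. Cells were plated 10-12 h before compound addition, then incubated 30-36 h at 37C. ONE-Glo luminescence was read; sodium butyrate at 4.5 mM final served as control.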
ELG1 genotoxic = genotoxicity induction in ELG1-luciferase HEK293T cells; HEK293T ELG1-luciferase reporter, luminescence, 16 h; Potency, µM (top dose mostly 46 µM), most hits filed as activators; 330,000 compounds, 1.3% hits; AID 504466; further: nearly all actives have a fitted effect of over 60% in size
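Step 1: seed 2,000 HEK293T ELG1-luciferase cells per well. Step 2: add compound or DMSO, incubate 16 hr at 37 °C. Step 3: ONE-Glo, 30 min at room temperature, read luminescence.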
FLuc modulator = inhibits or activates purified firefly luciferase, miR-21 counter-screen; Potency, µM (highest dose often 57.5 µM), actives largely listed as inhibitors; AID 588342; P08659; 360,000 compounds, 6.9% hits; purified FLuc, Km substrates, luminescence inhibition; further: nearly all actives have a fitted effect of over 55% in size
Target sequence (P08659 whole entry, looked up): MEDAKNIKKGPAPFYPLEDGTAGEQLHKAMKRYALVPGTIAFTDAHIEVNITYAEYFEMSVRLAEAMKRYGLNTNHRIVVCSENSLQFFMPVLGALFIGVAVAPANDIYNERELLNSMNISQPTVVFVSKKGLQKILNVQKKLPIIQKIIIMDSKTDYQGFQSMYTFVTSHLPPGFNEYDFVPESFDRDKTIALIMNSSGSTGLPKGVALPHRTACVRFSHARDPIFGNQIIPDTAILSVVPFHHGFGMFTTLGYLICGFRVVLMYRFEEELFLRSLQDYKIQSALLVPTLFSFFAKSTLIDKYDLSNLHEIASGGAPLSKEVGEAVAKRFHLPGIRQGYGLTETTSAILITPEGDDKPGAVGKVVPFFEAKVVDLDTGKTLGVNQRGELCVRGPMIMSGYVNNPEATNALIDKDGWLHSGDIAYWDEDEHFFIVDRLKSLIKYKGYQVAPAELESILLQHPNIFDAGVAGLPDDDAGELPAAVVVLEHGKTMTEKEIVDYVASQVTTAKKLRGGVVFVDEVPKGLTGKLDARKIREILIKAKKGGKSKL
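Purified P. pyralis luciferase, 10 nM final, with Km-level 10 uM D-luciferin and 10 uM ATP in 50 mM Tris acetate pH 7.5, 10 mM Mg acetate, 0.01% Tween-20, 0.05% BSA; 6-point qHTS titration about 60 µM downward; luminescence read.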
NPC1 promoter act = activates the NPC1 promoter; Huh7 NPC1 promoter luciferase reporter, 24 h; 320,000 compounds, 2.4% hits; AID 485313; Potency, µM (highest dose often 9.22 µM), usual class: activators; further: nearly all actives have a fitted effect of over 60% in size
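Stable NPC1-promoter luciferase Huh7 line; cpd (DMSO) 24 h, 37 °C, 5% CO2; Amplite luciferase reagent 10 min RT; luminescence readout. qHTS format.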
KinaseGlo FLuc = Kinase-Glo luciferase inhibition (counter-screen); Q27757; Kinase-Glo luciferase, ATP luminescence, 8 min; Potency, µM (titrated, usually from 38.3 µM), actives largely listed as inhibitors; 200,000 compounds, 0.28% hits; AID 1379; further: nearly all actives have a fitted effect of over 60% in size
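Inhibition of Kinase-Glo luciferase light generation was assessed at 10 uM ATP in pH 7.2 imidazole buffer, with luminescence measured after eight minutes at ambient temperature.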
Rab9 promoter act = Rab9 promoter activation. Huh7 Rab9 promoter-luciferase reporter, luminescence, 24 h. Potency, µM (series often up to 9.22 µM), actives largely listed as activators. 320,000 compounds, 2.8% hits. AID 485297; further: nearly all actives have a fitted effect of over 60% in size
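Quantitative HTS format; Huh7 Rab9-luciferase reporter cells (1500/well) receive compound 2 h post-plating, incubate 24 h at 37 °C, then get luciferase reagent for 10 min before luminescence reading.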
A number is an active result; [ ] = another dose, or the depositor's remark. Only some compounds are listed: those with a hit (about 7.4% of all), similar ones and a draw of the others. The call rests on the fitted dose curve; in most records, active means well fitted curve in the direction sought with a large enough effect; inconclusive means small, poorly fitted or top-dose-only effect, or another doubt; inactive means no such curve, though single readings can be large; an effect the other way counts as inactive or inconclusive.

`CCN1CCN(CC(=O)N/N=C/c2cc(Br)cs2)CC1` gave ELG1 genotoxic inactive, FLuc modulator inactive, NPC1 promoter act inactive and Rab9 promoter act inactive.
Brc1ccc(-c2noc(CCc3ccccc3)n2)o1 was read as SMN2 splice enh inactive, ELG1 genotoxic inactive, FLuc modulator 23.9µM, NPC1 promoter act inactive, KinaseGlo FLuc inactive and Rab9 promoter act inactive.
Screening C/C(=N\NC(=O)c1cc(Br)ccc1O)c1cccc(NC(=O)c2ccccc2F)c1 returned ELG1 genotoxic inactive, FLuc modulator inconclusive, NPC1 promoter act inactive and Rab9 promoter act inactive.
`CC(=O)Nc1ccccc1C(=O)C(=O)Nc1cccc(Br)c1` gave SMN2 splice enh inactive, ELG1 genotoxic inactive, FLuc modulator inactive, NPC1 promoter act inconclusive, KinaseGlo FLuc inactive and Rab9 promoter act 2.51µM.
For COCCNC(=O)CSc1nc2cc3c(cc2c(=O)n1CCCC(=O)NCc1ccc2c(c1)OCO2)OCO3 the results were FLuc modulator inactive.
Screening O=C(Nc1nccs1)c1cc2c(s1)CCCCC2 returned SMN2 splice enh inactive, FLuc modulator 0.085µM, NPC1 promoter act 1µM, KinaseGlo FLuc 7.1µM and Rab9 promoter act 0.79µM.
For COc1ccc(/C=N/NC2=NCCCCC2)cc1 the results were SMN2 splice enh inactive, ELG1 genotoxic inconclusive, FLuc modulator inconclusive, NPC1 promoter act inactive, KinaseGlo FLuc inactive and Rab9 promoter act inconclusive.
C=CC[C@H](CC(=O)NCCO)C(=O)N[C@@H](COC(=O)[C@H](CC=C)CC(=O)OC(C)(C)C)Cc1c[nH]c2ccccc12 was read as ELG1 genotoxic inactive.
CCCCC1CCC(C(=O)Nc2ccc(N3CCOCC3)cc2N2CCOCC2)CC1 (stereo not drawn) was read as ELG1 genotoxic inactive, FLuc modulator inactive, NPC1 promoter act inactive and Rab9 promoter act inactive.
`CCCCOC(=O)c1cccc(NC(=O)/C=C/c2ccccc2Cl)c1` gave SMN2 splice enh 1.4µM and FLuc modulator 6.7µM.
Screening Cc1ccc(N2C(=O)N(CC(=O)N3c4ccccc4CC3C)C(=O)C2C)cc1 (stereo not drawn) returned ELG1 genotoxic inactive, FLuc modulator inactive, NPC1 promoter act inactive and Rab9 promoter act inactive.
CCOC(=O)c1sc(NS(=O)(=O)c2ccccc2)nc1C was read as SMN2 splice enh inactive, ELG1 genotoxic inactive, FLuc modulator inactive, NPC1 promoter act inactive, KinaseGlo FLuc inactive and Rab9 promoter act inactive.
`Fc1cccc(F)c1-c1nc(-c2ccncc2)no1` gave ELG1 genotoxic inconclusive, FLuc modulator 17µM, NPC1 promoter act inconclusive and Rab9 promoter act 2µM.
C/C(=N\NC(=O)COc1ccc(C(C)(C)C)cc1)c1ccccc1 was read as SMN2 splice enh inactive, ELG1 genotoxic inactive, FLuc modulator 11µM, NPC1 promoter act inactive, KinaseGlo FLuc inactive and Rab9 promoter act inactive.
For O=C(Nc1ccc2c(c1)OCO2)c1ccc(Cl)s1 the results were SMN2 splice enh 7.1µM, ELG1 genotoxic 2.6µM, FLuc modulator 4.3µM, NPC1 promoter act 2.2µM, KinaseGlo FLuc inconclusive and Rab9 promoter act 2µM.
Screening O=C(C#Cc1ccccc1)c1cccc([N+](=O)[O-])c1 returned SMN2 splice enh inactive, ELG1 genotoxic inactive, FLuc modulator 11µM, NPC1 promoter act inactive, KinaseGlo FLuc inactive and Rab9 promoter act inactive.
For COc1ccc2nc(C)c3cc(C)oc3c2c1 the results were SMN2 splice enh inactive, ELG1 genotoxic inactive, FLuc modulator inactive, NPC1 promoter act inactive, KinaseGlo FLuc inactive and Rab9 promoter act inactive.
O=C1CCC([N+](=O)[O-])C(c2cc(Br)ccc2F)N1 (stereo not drawn) was read as ELG1 genotoxic inactive, FLuc modulator inactive, NPC1 promoter act inactive and Rab9 promoter act inactive.
For COc1cnc(SCCC(F)=C(F)F)[nH]c1=O the results were ELG1 genotoxic inactive, FLuc modulator inactive, NPC1 promoter act inactive, KinaseGlo FLuc inactive and Rab9 promoter act inactive.
Screening Cc1ccc2nc(-c3ccc(NC(=O)C4CCCO4)cc3)[nH]c2c1 (stereo not drawn) returned SMN2 splice enh 0.562µM, ELG1 genotoxic inconclusive, FLuc modulator 0.601µM, NPC1 promoter act 0.282µM, KinaseGlo FLuc inactive and Rab9 promoter act 0.316µM.
Screening CCc1ccc(NC(=O)C(C)Sc2ccc(S(=O)(=O)N3CCN(C)CC3)cn2)cc1 (stereo not drawn) returned ELG1 genotoxic inactive, NPC1 promoter act inactive and Rab9 promoter act inactive.
For COc1ccc(-c2nnc(-c3ccccc3)o2)cc1OC the results were ELG1 genotoxic inconclusive, FLuc modulator 8.49µM, NPC1 promoter act 2.24µM and Rab9 promoter act 1.78µM.
Screening Cn1c(CS/C(N)=N/N=C/c2ccccc2)c(Br)c(=O)n1-c1ccccc1 returned SMN2 splice enh inactive, ELG1 genotoxic inactive, FLuc modulator 15µM, NPC1 promoter act inactive, KinaseGlo FLuc inactive and Rab9 promoter act inactive.
COc1ccccc1/C=N/NC(=O)c1csc(C)c1C was read as SMN2 splice enh inactive, ELG1 genotoxic inactive, FLuc modulator 3.38µM, NPC1 promoter act inactive, KinaseGlo FLuc inactive and Rab9 promoter act inactive.
COc1ccccc1NC(=O)CSc1ccc(-c2ccc(-n3cccn3)cc2)nn1 was read as ELG1 genotoxic inactive, FLuc modulator 1.51µM, NPC1 promoter act inactive and Rab9 promoter act inactive.
`CCOC(=O)c1nc(Nc2ccc(C(=O)OC(C)C)cc2)c2ccccc2n1` gave SMN2 splice enh inactive and FLuc modulator inactive.
CC(=O)Oc1ccc(NC(=O)CSc2ccccc2)cc1 was read as SMN2 splice enh inconclusive, ELG1 genotoxic 15µM, FLuc modulator inconclusive, NPC1 promoter act inactive, KinaseGlo FLuc inactive and Rab9 promoter act inactive.
`O=C(O)c1cc(N2CCOCC2)nc2ccccc12` gave ELG1 genotoxic inactive, FLuc modulator inactive, NPC1 promoter act inactive and Rab9 promoter act inactive.
`CCOC(=O)C1=C(N)Oc2cc(O)ccc2C1c1cccc([N+](=O)[O-])c1` (stereo not drawn) gave SMN2 splice enh inactive, ELG1 genotoxic inactive, FLuc modulator inconclusive, NPC1 promoter act inactive, KinaseGlo FLuc inactive and Rab9 promoter act inactive.
Screening COc1cc(C2c3c(oc4ccccc4c3=O)C(=O)N2c2nnc(C(C)C)s2)cc(OC)c1OC (stereo not drawn) returned SMN2 splice enh inactive and FLuc modulator inactive.
Screening CC(C)NC(=O)N(C)C[C@H]1Oc2ccc(NC(=O)NC3CCCCC3)cc2C(=O)N([C@H](C)CO)C[C@@H]1C returned ELG1 genotoxic inactive.
`Cc1ccccc1-n1ncc2c1CC(C)(C)CC2NC(=O)CCCN1CCCC1=O` (stereo not drawn) gave ELG1 genotoxic inactive, FLuc modulator inactive, NPC1 promoter act inactive and Rab9 promoter act inactive.
CC(=O)Cc1nsc(NC(=O)c2ccc(-c3ccc(Cl)c(Cl)c3)o2)n1 was read as SMN2 splice enh inactive, ELG1 genotoxic inactive, FLuc modulator 11µM, NPC1 promoter act inactive, KinaseGlo FLuc inactive and Rab9 promoter act inactive.
COc1cccc(/C=C2\SC(=S)N(N3CCOCC3)C2=O)c1OC was read as SMN2 splice enh inactive, ELG1 genotoxic inconclusive, FLuc modulator 17µM, NPC1 promoter act inactive, KinaseGlo FLuc inactive and Rab9 promoter act inactive.
COc1ccccc1NC(=O)c1cc2c(n(-c3ccc(C)cc3)c1=O)CC(C)(C)CC2=O was read as SMN2 splice enh inactive and FLuc modulator inactive.

Screening data as filed in PubChem BioAssay.
